From PubChem BioAssay AID1159580 (chemical genetic matrix, 2015)
“And” between values parts separate entries of the source, which are not always exact repeats. Equal values may be shown once. Hit rate of the full screen: of about 5,500 compounds, about 2,000 (36%) were called active. About 18% were inconclusive and are not listed. No stated cut-off is given here; in the data, active means normalized growth mostly below about 0.91 (no sharp cut-off); inconclusive means no clear call, values can overlap the other calls; inactive means mostly above about 0.92. Some of the results follow.

Assay: chemical genetic growth profiling, strain panel (AID 1159580);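 further: tested at 20 µM; growth read once vehicle control cultures reached saturation at 30 °C; 1 = growth at the plate median or of vehicle wells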
Conditions: S. cerevisiae deletion strains, growth OD

Measured: normalized growth

CC(C)=CCc1c(O)cc2occ(-c3ccc4c(c3)OCO4)c(=O)c2c1O
1.01 (inactive) and 0.843 (active): locus YHR030C, strain SLT2, stronger effect = lower value
0.984 (inactive) and 0.838 (active): locus YJL095W, strain BCK1, stronger effect = lower value
inactive: locus YAL013W, strain DEP1, stronger effect = lower value 1.01 | locus YAL021C, strain ccr4, stronger effect = lower value 1.05 | locus YAL030W, strain snc1, stronger effect = lower value 0.996 | locus YBR021W, strain FUR4, stronger effect = lower value 0.991 | locus YBR171W, strain sec66, stronger effect = lower value 0.981 | locus YBR229C, strain ROT2, stronger effect = lower value 1.02 | locus YBR231C, strain swc5, stronger effect = lower value 0.929 | locus YBR279W, strain paf1, stronger effect = lower value 0.993 | locus YCL011C, strain gbp2, stronger effect = lower value 0.909 | locus YCL029C, strain bik1, stronger effect = lower value 1.03 | locus YCR088W, strain abp1, stronger effect = lower value 0.998 | locus YDL005C, strain med2, stronger effect = lower value 0.993 | locus YDL035C, strain GPR1, stronger effect = lower value 1.01 | locus YDL040C, strain nat1, stronger effect = lower value 1 | locus YDL074C, strain BRE1, stronger effect = lower value 1.03 | locus YDL101C, strain DUN1, stronger effect = lower value 1.01 | locus YDL134C, strain PPH21, stronger effect = lower value 1.01 | locus YDL185W, strain tfp1, stronger effect = lower value 1.03 | locus YDL192W, strain arf1, stronger effect = lower value 1.03 | locus YDR001C, strain nth1, stronger effect = lower value 1.01 | locus YDR069C, strain doa4, stronger effect = lower value 0.957 | locus YDR101C, strain arx1, stronger effect = lower value 1.01 | locus YDR137W, strain rgp1, stronger effect = lower value 0.897 | locus YDR150W, strain NUM1, stronger effect = lower value 1 | locus YDR159W, strain sac3, stronger effect = lower value 0.888 | locus YDR162C, strain NBP2, stronger effect = lower value 1.01 | locus YDR195W, strain ref2 0.937 | locus YDR318W, strain mcm21, stronger effect = lower value 1.02 | locus YDR334W, strain swr1, stronger effect = lower value 0.967 | locus YDR388W, stronger effect = lower value 1.02 | locus YDR502C, strain sam2, stronger effect = lower value 1.01 | locus YEL003W, strain gim4, stronger effect = lower value 0.932 | locus YEL037C, strain rad23, stronger effect = lower value 0.994 | locus YEL061C, strain CIN8 (second series), stronger effect = lower value 0.997 | locus YEL061C, strain CIN8, stronger effect = lower value 1.01 | locus YER016W, strain bim1, stronger effect = lower value 0.997 | locus YER110C, stronger effect = lower value 1.05 | locus YER111C, strain swi4, stronger effect = lower value 1.02 | locus YER155C, strain BEM2 (second series), stronger effect = lower value 0.911 | locus YER155C, strain BEM2, stronger effect = lower value 1.01 | locus YER167W, strain BCK2, stronger effect = lower value 1.02 | locus YFR010W, strain ubp6, stronger effect = lower value 0.92 | locus YGL078C, strain dbp3, stronger effect = lower value 1.03 | locus YGL086W, strain mad1, stronger effect = lower value 1.05 | locus YGL167C, strain pmr1, stronger effect = lower value 1 | locus YGL173C, strain kem1, stronger effect = lower value 0.921 | locus YGL227W, strain vid30, stronger effect = lower value 0.972 | locus YGL240W, strain doc1, stronger effect = lower value 0.944 | locus YGL248W, strain PDE1, stronger effect = lower value 1.02 | locus YGR078C, strain PAC10, stronger effect = lower value 0.997 | locus YGR135W, strain pre9, stronger effect = lower value 0.993 | locus YGR229C, strain SMI1, stronger effect = lower value 0.983 | locus YGR252W, strain gcn5, stronger effect = lower value 1.03 | locus YHR079C, strain IRE1 (second series), stronger effect = lower value 1.03 | locus YHR094C, strain hxt1, stronger effect = lower value 1.03 | locus YHR129C, strain ARP1, stronger effect = lower value 1.01 | locus YHR200W, strain rpn10, stronger effect = lower value 1.02 | locus YIL066C, strain RNR3, stronger effect = lower value 1.01 | locus YIL073C, strain SPO22, stronger effect = lower value 1.05 | locus YIL125W, strain kgd1, stronger effect = lower value 1.03 | locus YIR030C, strain dcg1, stronger effect = lower value 1.02 | locus YJL092W, strain hpr5, stronger effect = lower value 0.962 | locus YJL095W, strain BCK1 (second series), stronger effect = lower value 0.946 | locus YJL115W, strain asf1, stronger effect = lower value 1.01 | locus YJL129C, strain trk1, stronger effect = lower value 0.923 | locus YJL134W, strain LCB3, stronger effect = lower value 1.01 | locus YJL154C, strain vps35, stronger effect = lower value 1 | locus YJL164C, strain tpk1, stronger effect = lower value 0.943 | locus YJL168C, strain set2, stronger effect = lower value 1.02 | locus YJL187C, strain SWE1 (second series), stronger effect = lower value 1.01 | locus YJL187C, strain SWE1, stronger effect = lower value 1 | locus YJR043C, strain POL32, stronger effect = lower value 0.994
active: locus YAL026C, strain drs2, stronger effect = lower value 0.865 | locus YBL061C, strain skt5, stronger effect = lower value 0.864 | locus YBR009C, strain hhf1, stronger effect = lower value 0.819 | locus YBR023C, strain chs3, stronger effect = lower value 0.855 | locus YCL016C, strain dcc1, stronger effect = lower value 0.872 | locus YCL061C, strain MRC1, stronger effect = lower value 0.909 | locus YCL069W, strain vba3, stronger effect = lower value 0.888 | locus YDR297W, strain sur2, stronger effect = lower value 0.911 | locus YDR335W, strain msn5, stronger effect = lower value 0.917 | locus YDR392W, strain spt3, stronger effect = lower value 0.67 | locus YER015W, strain faa2, stronger effect = lower value 0.876 | locus YGL253W, strain hxk2, stronger effect = lower value 0.814 | locus YHR013C, strain ard1, stronger effect = lower value 1.17 [resistant] | locus YHR027C, strain rpn1, stronger effect = lower value 0.805 | locus YHR079C, strain IRE1, stronger effect = lower value 0.8 | locus YHR142W, strain chs7, stronger effect = lower value 0.74 | locus YJL166W, strain qcr8, stronger effect = lower value 0.862
